Publication PMC12864922, “TDP-43 directly inhibits mRNA accumulation in neurites through modulation of mRNA stability”
In all, about 9,900 sequences were measured (“r (bound/input frequency ratio)”: median about 0.7, highest 2% from about 6.5 on). Only a selection was taken, and the highest values are over-represented in it overall.

B1: ENSMUSG00000022095.20|Fam160b2 (ssRNA)
RNA: GGGAGUUCUACAGUCCGACGAUCGCUUCGAUAUCCGCAUGCUAGGUGGGGGAAGAUUCCUGCCUGUGUACUUCUGCCCACGGGCAGUCUCCUGCCUGGCCAUGCUGCCACUCUGUCCUCCAUGCCGGGGACUUCAGCUGCAGGACACCUCACCUGUUGACCCCACGAGCUGAGGUUUCAAGGAGGUGCUGGCUCCUAAGGCAGUGGUAUUCUUGGAGCCUUUUAGAGGAGCUAGAGGAUGGCCAGUGAGCGCCUAGAUGCUGCCCUGCAUGUGUUGCGUGACUAUCUCUGCUAUAUUGUGACCCUCUUGCGGUCGCACUAGUGUGGAAUUCUCGGGUGUCAAGG
B2: ENSMUSG00000058297.107|Spock2|69:74 (ssRNA)
RNA: GGGAGUUCUACAGUCCGACGAUCGCUUCGAUAUCCGCAUGCUAUGAGGCAGGACCUGUACACACAGCAAGGCUUACUAUCCGUCUCCUGACAUCCGAAGAGCUCGUCGCAGCACACACUAAUGGCCCUUGGGCUGCACGUGGUUAAGCAUAGCUGUCUCUGUGGCCCAACACAAAGAGGUAAACUUACUUAAAACACAGGGGUUUUGUUGCUGUUUGUUUUUUGUUAGUUUGUUUGUUGAUAAUUGGAUUGAGGAGUUAAUCCUCUGUCACAAUGUCAAAAGCAUGGACAUCCCUGAUAGAUUCUCUUGCGGUCGCACUAGUGUGGAAUUCUCGGGUGUCAAGG
B3: ENSMUSG00000061578.1365|Ksr2|224:228 (ssRNA)
RNA: GGGAGUUCUACAGUCCGACGAUCGCUUCGAUAUCCGCAUGCUACAGGACAGCCCAGCUUCCCACUCCAGACAUGUUGUUCUUACAUCUCUGACCCAGUGAUCUUUCUAGGGGUCUGUCACAUGUCCCAACAGGUGGACAGCUCUCCAAGUCACCAACCUGAGGAAAAUAUCCCUCCUUGUAAAAAGGCUUUCUCUUUGUAAAUGAUUCUGUUGCCUUUUUCUAAACACAAAGUAUAUAUACCUAUAAAUGCUAUAUAUAUUAUAUAACACAAUAUACAUAAAGACUACUUCUUGUACAGCCCUCUCUUGCGGUCGCACUAGUGUGGAAUUCUCGGGUGUCAAGG
B4: ENSMUSG00000004113.365|Cacna1b (ssRNA)
RNA: GGGAGUUCUACAGUCCGACGAUCGCUUCGAUAUCCGCAUGCUAUAUACAAAGGCACAAUACCCUGAAACUUUAACAGAGUAUUUUAUUCCAGUAGGGUAAAAUUAAACGGGACUCUUGGACUGCGCAUGUGACUGCACCCACGUUGCAACAGAGAAGGAUGUGCAUUUUGAUACUGAUGUUCUGUCUCUGUUCCAGCCCCAGCCCCCUUUUCUCUUGAGUGUUGAAUGUAUACAUUCUGUGUGGAACUACAGCUGCCUCAGACAAUCCUGGGUUGGGAAUCAUCUUUAUCCCACAUCAACAUACUCUUGCGGUCGCACUAGUGUGGAAUUCUCGGGUGUCAAGG
B5: ENSMUSG00000058297.177|Spock2 (ssRNA)
RNA: GGGAGUUCUACAGUCCGACGAUCGCUUCGAUAUCCGCAUGCUAUGUCAUCAUAUAGCUGAGAUUUGGAGUAGCCUGCUAUGAGGGCUUGCAGUUGCACUCUCUGUUCCCUGGCGAGGGUCCCCCUUGUCCCAAGGAGCAGAGGACCAGCAAGCAGCCCGUGUCUGCUCACCUUCUCCCUGACCCUCUAGGAAAUGGUUCCCUCUUGCCCCGACCAAUAGAAGGGCGUGUCCCCGAGACCCUUGUGAGGAACCACGGGGAGCUGUGACUUCCUGUGCCCAGAAGGUCCUGGAGGAGAGGCCCCACUCUUGCGGUCGCACUAGUGUGGAAUUCUCGGGUGUCAAGG
B6: ENSMUSG00000058297.112|Spock2|39:44 (ssRNA)
RNA: GGGAGUUCUACAGUCCGACGAUCGCUUCGAUAUCCGCAUGCUAUACUAUCCGUCUCCUGACAUCCGAAGAGCUCGUCGCAGCACACACUAAUGGCCCUUGGGCUGCACGUGGUUAAGCAUAGCUGUCUCUGUGGCCCAACACAAAGAGGUAAACUUACUUAAAACACAGGGGUUUUGUUGCUGUUUGUUUUUUGUUAGUUUGUUUGUUGAUAAUUGGAUUGAGGAGUUAAUCCUCUGUCACAAUGUCAAAAGCAUGGACAUCCCUGAUAGAUUAUCUCUCAACCUAGUCCCGAGUAACCAGAGCUCUUGCGGUCGCACUAGUGUGGAAUUCUCGGGUGUCAAGG
B7: ENSMUSG00000022095.12|Fam160b2|69:73 (ssRNA)
RNA: GGGAGUUCUACAGUCCGACGAUCGCUUCGAUAUCCGCAUGCUAAACUUCUCUCCACCUCCAGAAGGGCAAGUCUGAGCCAGGAGCAUGACGGGUGGGGGAAGAUUCCUGCCACACAACUUCUGCCCACGGGCAGUCUCCUGCCUGGCCAUGCUGCCACUCUGUCCUCCAUGCCGGGGACUUCAGCUGCAGGACACCUCACCUGUUGACCCCACGAGCUGAGGUUUCAAGGAGGUGCUGGCUCCUAAGGCAGUGGUAUUCUUGGAGCCUUUUAGAGGAGCUAGAGGAUGGCCAGUGAGCGCCUACUCUUGCGGUCGCACUAGUGUGGAAUUCUCGGGUGUCAAGG
B8: ENSMUSG00000028439.123|Fam219a|54:58 (ssRNA)
RNA: GGGAGUUCUACAGUCCGACGAUCGCUUCGAUAUCCGCAUGCUACUGAGGGUUGGGAAGGUAAGAUGGGCCUUAGAGAGAAGCCAGGUUUGGGGAUGCAUACACCUGUUCUCACCGGUCUCUAACCAGUGCAUCUGUCUCUCUGCCUCAUCCCCACACCGCCCUGCCACCCCCAGUCUUCUGUCUAUUGGUUCCAGGCUGGAAGCAAGAGAUAAGGCUGGCCUCCUGUGCCCCAUUGCCAUUUCACCCUAGCUCAAAGUCCAGGAGCCAGGCUUCCAGAAAGGCUCUUCAAGAGCAAGCUUAAGCUCUUGCGGUCGCACUAGUGUGGAAUUCUCGGGUGUCAAGG
B9: ENSMUSG00000042529.392|Kcnj12 (ssRNA)
RNA: GGGAGUUCUACAGUCCGACGAUCGCUUCGAUAUCCGCAUGCUAGAUCAGUCCGACUUGAGUCCCUGCCCUGCCCUGGUUAUGCAGGCUGUACGACGCAGUGUGCAUCAGUCUGAGGAGUCUGGUGGUAAGUAAGCCUCUGCAGCAGACCCUGUCGGAGGCCAUGGGGGCGUGUGUGUGUGUGUGUGUGUGUGUGUGUGUGUGUGUGUGUGUGUGUGUGUGUGAACAUGUGUGAGGGUGUGGAGGUCCCAGGGUGUGUGUAUGUGAAUGUCAGUGGCUUGGGUGCUGUGUGGAGAGAGAGAGAGCUCUUGCGGUCGCACUAGUGUGGAAUUCUCGGGUGUCAAGG
B10: ENSMUSG00000042529.393|Kcnj12 (ssRNA)
RNA: GGGAGUUCUACAGUCCGACGAUCGCUUCGAUAUCCGCAUGCUAUCCGACUUGAGUCCCUGCCCUGCCCUGGUUAUGCAGGCUGUACGACGCAGUGUGCAUCAGUCUGAGGAGUCUGGUGGUAAGUAAGCCUCUGCAGCAGACCCUGUCGGAGGCCAUGGGGGCGUGUGUGUGUGUGUGUGUGUGUGUGUGUGUGUGUGUGUGUGUGUGUGUGUGUGAACAUGUGUGAGGGUGUGGAGGUCCCAGGGUGUGUGUAUGUGAAUGUCAGUGGCUUGGGUGCUGUGUGGAGAGAGAGAGAGAGAGAGCUCUUGCGGUCGCACUAGUGUGGAAUUCUCGGGUGUCAAGG
B11: ENSMUSG00000042529.398|Kcnj12 (ssRNA)
RNA: GGGAGUUCUACAGUCCGACGAUCGCUUCGAUAUCCGCAUGCUAAUGCAGGCUGUACGACGCAGUGUGCAUCAGUCUGAGGAGUCUGGUGGUAAGUAAGCCUCUGCAGCAGACCCUGUCGGAGGCCAUGGGGGCGUGUGUGUGUGUGUGUGUGUGUGUGUGUGUGUGUGUGUGUGUGUGUGUGUGUGAACAUGUGUGAGGGUGUGGAGGUCCCAGGGUGUGUGUAUGUGAAUGUCAGUGGCUUGGGUGCUGUGUGGAGAGAGAGAGAGAGAGAGAGAGAGAGAGAGAGAGAGAGAGAGAGAGAGCUCUUGCGGUCGCACUAGUGUGGAAUUCUCGGGUGUCAAGG
B12: ENSMUSG00000058297.302|Spock2|29:34 (ssRNA)
RNA: GGGAGUUCUACAGUCCGACGAUCGCUUCGAUAUCCGCAUGCUAAUGCCCAGGAAGAGUGAGGGCAGCCCCCACACACGUGGAAGAGGCUGGGCAGCUAGCUACUGGGGACCUUGUGCUGAGGCUUCCAGGACAAAGCCCCAGUCUGGCUCUCCCCCAGCCUCUCAGGGGCACUGGCUGGUCACAUCCACUGAGUAUUGAUCGGUUGGACUUUAGGGAAGAGCCUCCUCCUUCCCAUUCCUUUCUGCCACCCUGGAAUGGCCACCUUAAUCGUCAUCUCCUCGGGGGGAAUACGGAAAUGUCACCUCUUGCGGUCGCACUAGUGUGGAAUUCUCGGGUGUCAAGG
B13: ENSMUSG00000042529.387|Kcnj12 (ssRNA)
RNA: GGGAGUUCUACAGUCCGACGAUCGCUUCGAUAUCCGCAUGCUACUGGUCAGGCUGGAUGCUGGCCACAGACAUGAUCAGUCCGACUUGAGUCCCUGCCCUGCCCUGGUUAUGCAGGCUGUACGACGCAGUGUGCAUCAGUCUGAGGAGUCUGGUGGUAAGUAAGCCUCUGCAGCAGACCCUGUCGGAGGCCAUGGGGGCGUGUGUGUGUGUGUGUGUGUGUGUGUGUGUGUGUGUGUGUGUGUGUGUGUGUGAACAUGUGUGAGGGUGUGGAGGUCCCAGGGUGUGUGUAUGUGAAUGUCAGUCUCUUGCGGUCGCACUAGUGUGGAAUUCUCGGGUGUCAAGG
B14: ENSMUSG00000042529.386|Kcnj12 (ssRNA)
RNA: GGGAGUUCUACAGUCCGACGAUCGCUUCGAUAUCCGCAUGCUACCUGAACUGGUCAGGCUGGAUGCUGGCCACAGACAUGAUCAGUCCGACUUGAGUCCCUGCCCUGCCCUGGUUAUGCAGGCUGUACGACGCAGUGUGCAUCAGUCUGAGGAGUCUGGUGGUAAGUAAGCCUCUGCAGCAGACCCUGUCGGAGGCCAUGGGGGCGUGUGUGUGUGUGUGUGUGUGUGUGUGUGUGUGUGUGUGUGUGUGUGUGUGUGAACAUGUGUGAGGGUGUGGAGGUCCCAGGGUGUGUGUAUGUGAAUCUCUUGCGGUCGCACUAGUGUGGAAUUCUCGGGUGUCAAGG
B15: ENSMUSG00000042529.397|Kcnj12 (ssRNA)
RNA: GGGAGUUCUACAGUCCGACGAUCGCUUCGAUAUCCGCAUGCUACUGGUUAUGCAGGCUGUACGACGCAGUGUGCAUCAGUCUGAGGAGUCUGGUGGUAAGUAAGCCUCUGCAGCAGACCCUGUCGGAGGCCAUGGGGGCGUGUGUGUGUGUGUGUGUGUGUGUGUGUGUGUGUGUGUGUGUGUGUGUGUGUGAACAUGUGUGAGGGUGUGGAGGUCCCAGGGUGUGUGUAUGUGAAUGUCAGUGGCUUGGGUGCUGUGUGGAGAGAGAGAGAGAGAGAGAGAGAGAGAGAGAGAGAGAGAGAGCUCUUGCGGUCGCACUAGUGUGGAAUUCUCGGGUGUCAAGG
B16: ENSMUSG00000042529.388|Kcnj12 (ssRNA)
RNA: GGGAGUUCUACAGUCCGACGAUCGCUUCGAUAUCCGCAUGCUAAGGCUGGAUGCUGGCCACAGACAUGAUCAGUCCGACUUGAGUCCCUGCCCUGCCCUGGUUAUGCAGGCUGUACGACGCAGUGUGCAUCAGUCUGAGGAGUCUGGUGGUAAGUAAGCCUCUGCAGCAGACCCUGUCGGAGGCCAUGGGGGCGUGUGUGUGUGUGUGUGUGUGUGUGUGUGUGUGUGUGUGUGUGUGUGUGUGUGAACAUGUGUGAGGGUGUGGAGGUCCCAGGGUGUGUGUAUGUGAAUGUCAGUGGCUUGCUCUUGCGGUCGCACUAGUGUGGAAUUCUCGGGUGUCAAGG

target: TDP-43 (Homo sapiens, UniProt Q13148 1-414); test: RNA Bind-n-Seq with designed 260-mer pool; 25 mM Tris-HCl, 150 mM KCl, 3 mM MgCl2, BSA (printed 500 mg/mL), 20 units/mL SUPERase IN; pH not stated; 500 nM RNA pool, 1 h, 4 C; TDP-43 5, 50, 500 nM; high values mean tight binding; conditions: protein: recombinant; tags: SBP (GST cleaved off with PreScission; pGEX-GST-SBP)
Method in brief: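 For each oligo, R gives binding as its mapped-read-normalized abundance after pulldown divided by its abundance in input. Bead-captured SBP-tagged TDP-43 (5, 50 or 500 nM) was incubated with 500 nM of an in vitro-transcribed 260-nt 3′ UTR oligo pool for 1 h at 4 °C in 25 mM Tris-HCl, 150 mM KCl, 3 mM MgCl2, BSA and SUPERase IN on streptavidin beads. Washed, biotin-eluted RNA was reverse transcribed, PCR-amplified and sequenced.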

Chain of TDP-43 (Q13148 whole entry): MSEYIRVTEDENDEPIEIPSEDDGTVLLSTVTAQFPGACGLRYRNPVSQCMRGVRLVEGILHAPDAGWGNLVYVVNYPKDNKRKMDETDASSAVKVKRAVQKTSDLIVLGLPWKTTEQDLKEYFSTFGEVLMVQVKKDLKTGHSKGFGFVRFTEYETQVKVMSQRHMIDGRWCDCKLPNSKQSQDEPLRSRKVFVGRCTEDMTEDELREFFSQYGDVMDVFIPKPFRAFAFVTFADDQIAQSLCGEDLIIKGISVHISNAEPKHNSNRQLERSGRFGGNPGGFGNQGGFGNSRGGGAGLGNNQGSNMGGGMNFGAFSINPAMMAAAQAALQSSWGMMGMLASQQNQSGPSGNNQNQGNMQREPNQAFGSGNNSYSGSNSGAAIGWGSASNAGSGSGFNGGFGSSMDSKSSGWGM

| Binder | binding signal |
| --- | --- |
| B1 | 0.487 R (bound/input frequency ratio) |
| B2 | 1.04 R (bound/input frequency ratio) |
| B3 | 0.125 R (bound/input frequency ratio) |
| B4 | 0.216 R (bound/input frequency ratio) |
| B5 | 0.086 R (bound/input frequency ratio) |
| B6 | 1.33 R (bound/input frequency ratio) |
| B7 | 0.253 R (bound/input frequency ratio) |
| B8 | 0.5 R (bound/input frequency ratio) |
| B9 | 7.12 R (bound/input frequency ratio) |
| B10 | 5.42 R (bound/input frequency ratio) |
| B11 | 5.26 R (bound/input frequency ratio) |
| B12 | 0.746 R (bound/input frequency ratio) |
| B13 | 12.1 R (bound/input frequency ratio) |
| B14 | 6.36 R (bound/input frequency ratio) |
| B15 | 5.15 R (bound/input frequency ratio) |
| B16 | 9.68 R (bound/input frequency ratio) |
